Experiment in all cases: NCI-60 one-dose screen, 48 h (100 = growth as untreated, 0 = no growth, -100 = all killed)
Holding throughout (conditions): 10 µM

Assay [1] has as its system SK-MEL-2 melanoma.
Assay [2] deals with EKVX NSCLC.
In assay [3] the test system is UO-31 renal.
Assay [4] has as its system TK-10 renal.
For assay [5], the system named is CAKI-1 renal.
Assay [6] concerns A498 renal.
Assay [7] concerns CCRF-CEM leukemia.
The subject of assay [8] is MOLT-4 leukemia.
The subject of assay [9] is ACHN renal.
Assay [10] has as its system SN12C renal.

From PubChem BioAssay (NCI) come the findings set out here.

This is part of a sample that, as a whole, favours compounds with a hit. Of some 83,000 tested, about 20% had one in any assay.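 48-hour exposure, single concentration, 96-well plates; percent growth endpoint where 0 means no net growth. Active: below 10.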 Unmarked numbers belong to inactive results. The source made the active and inactive calls.

For `CS(=O)(=O)Nc1ccc([N+](=O)[O-])cc1Oc1ccccc1`, the growth in [1] is 125%; in [2], 87.6%; in assay [3], 81.5%; in assay [4], 117%; in [5], 78.7%; in assay [6], 92%. Further, the growth is 85.5% in [7] and 84.8% in assay [8].

For the compound `O=c1[nH]c(=O)n(C2C[C@@H](O)[C@@H](CO)O2)cc1F` (stereo not given in full), the growth in [1] is 57.3%; in [2] it was 70.7%; in [3] it was 10.5%; in assay [4], 35.5%; in assay [5], 31.6%; in assay [6] it was 15.8%. Besides, the growth was 29.1% in assay [7] and 32.5% in [8].

For `CCOc1ccc(-n2cc(-c3ccc(N(C)C)cc3)[n+]3c2CCCCC3)cc1`, the growth in assay [1] is -7.29% (active); in [2], 14.1%; in assay [3] it was 66.1%; in assay [4], 8.78% (active); in assay [5] it was 60.9%; in [6], -10.2% (active). Besides, the growth in assay [7] is 28.3%; in [8] it was 13.4%.

As to `Cn1c(N)c(N=Cc2ccccc2)c(=O)n(C)c1=O`, the growth in assay [1] was 97.1%; in [2], 100%; in assay [3], 81.5%; in assay [9] it was 104%; in assay [5] it was 98%; in assay [6], 116%. The growth in [7] was 112%; in assay [8], 99.4%.

As to `Cc1ccc(C)c(S(=O)(=O)NC2c3ccccc3Oc3ccccc32)c1`, the growth in assay [1] was 101%; in [2], 100%; in assay [3], 81.4%; in assay [9], 82.3%; in assay [5] it was 88.7%; in assay [6], 90.9%. Also, the growth was 73.7% in assay [7] and 89.3% in [8].

As to `Nc1ccn([C@@H]2O[C@H](COP(=O)(O)O[C@@H]3C[C@H](n4cc(F)c(=O)[nH]c4=O)O[C@@H]3COP(=O)(O)O[C@@H]3C[C@H](n4cc(F)c(=O)[nH]c4=O)O[C@@H]3COP(=O)(O)O[C@@H]3C[C@H](n4cc(F)c(=O)[nH]c4=O)O[C@@H]3COP(=O)(O)O[C@@H]3C[C@H](n4cc(F)c(=O)[nH]c4=O)O[C@@H]3COP(=O)(O)O[C@@H]3C[C@H](n4cc(F)c(=O)[nH]c4=O)O[C@@H]3COP(=O)(O)O[C@@H]3C[C@H](n4cc(F)c(=O)[nH]c4=O)O[C@@H]3COP(=O)(O)O[C@@H]3C[C@H](n4cc(F)c(=O)[nH]c4=O)O[C@@H]3COP(=O)(O)O[C@@H]3C[C@H](n4cc(F)c(=O)[nH]c4=O)O[C@@H]3COP(=O)(O)O[C@@H]3C[C@H](n4cc(F)c(=O)[nH]c4=O)O[C@@H]3COP(=O)(O)O[C@@H]3C[C@H](n4cc(F)c(=O)[nH]c4=O)O[C@@H]3COP(=O)(O)OCCOCCOCCOCCOCCOCCO)[C@H](O)C2O)c(=O)n1` (stereo not given in full), the growth in [1] is 60.2%; in assay [2], 52%; in assay [3] it was 13.5%; in assay [9], 11.7%; in assay [5], 26.7%; in assay [6], 46.5%. The growth in assay [7] is 21.4%; in [8] it was 26.8%.

With `COc1ccc2oc(=O)cc(C(c3ccc[nH]3)c3ccc[nH]3)c2c1`, the growth in assay [1] was 5.1% (active); in assay [2], 32.7%; in assay [3], 16.9%; in assay [4] it was 26.4%; in assay [5], 15.2%; in [6] it was -8.63% (active). Moreover, the growth was 11.3% in assay [7] and 6.26% (active) in assay [8].

As for `NC1CCC(Nc2nc(NCc3ccc(-c4cccs4)nc3)c3ncn(C4CCCC4)c3n2)CC1` (stereo not given), the growth is -76.8% (active) in assay [1]; -17% (active) in assay [2]; 9.49% (active) in assay [3]; -3.38% (active) in assay [9]; 15.3% in assay [5]; -78.5% (active) in [6]. In addition, the growth in assay [8] is -16.3% (active).

Regarding `CNC(=O)c1cc(Oc2ccc(NC(=O)Nc3ccc(Cl)c(OC4CCCCC4)c3)c(F)c2)ccn1`, the growth in assay [1] was 55.3%; in [2], 27.7%; in assay [3], 43.1%; in assay [4], 51.9%; in assay [9] it was 29.8%; in assay [5] it was 41.9%. Also, the growth is 57.5% in assay [6] and 24.1% in assay [8].

Turning to `Nc1c(C(=O)NC2CCCCC2)sc2nc3c(cc12)C(=O)CCC3`, the growth in assay [1] is 97.2%; in assay [10], 93.3%; in [3], 94.6%; in [4], 140%; in assay [9], 107%; in assay [5] it was 90.3%. Also, the growth was 88.6% in assay [6], 98.8% in [7] and 90.2% in [8].

As to `COc1ccc(-c2nc3sc(-c4ccccc4)c(-c4ccccc4)n3c2/C=C/c2ccc(F)cc2)cc1`, the growth in assay [1] is 89.3%; in assay [10] it was 86.7%; in assay [3], 82.7%; in assay [4] it was 115%; in assay [9] it was 78.9%; in [5], 67%. Besides, the growth was 108% in [6], 88.1% in assay [7] and 74.8% in [8].

For the compound `Nc1ncncc1-c1ccc(F)cc1`, the growth is 132% in assay [1]; 107% in [10]; 103% in assay [3]; 116% in [4]; 108% in assay [9]; 98.5% in assay [5]. In addition, the growth in assay [6] was 95.2%; in [7], 109%; in [8], 98.4%.

Turning to `CC(C)OP(=O)(O)c1ncc(-c2ccc(C(F)(F)F)cc2)c(NC2CCCCCC2)n1`, the growth in assay [1] is 65.4%; in assay [10] it was 54.4%; in assay [3], 60.2%; in assay [4] it was 67%; in [9] it was 34.6%; in assay [5], 87%. In addition, the growth in assay [6] was 89.5%; in [7] it was 48.6%; in assay [8], 80.4%.

In the case of `COc1ccc(S(=O)(=O)Nc2cc(/C=C\c3cc(OC)c(OC)c(OC)c3)ccc2OC)cc1`, the growth in assay [1] was 5.84% (active); in assay [10] it was 15.6%; in [3] it was 24.6%; in assay [4], 39.6%; in assay [9] it was 18.7%; in assay [5], 26%. Also, the figures for the growth in assay [6], in assay [7] and in assay [8] were -19.2% (active), 15.4% and 8.46% (active), respectively.

On to `CCNC1(NC#N)CCCCC1`, for which the growth in assay [1] was 157%; in assay [10], 100%; in assay [3], 90.9%; in [4], 141%; in assay [9], 111%; in assay [5], 96.3%. Further, the growth was 98.3% in assay [6], 102% in [7] and 108% in [8].
